Measured values taken from PubChem BioAssay AID709 (SRMLSC, 2007).
Screen size: about 65,000 compounds; about 3,600 (5.5%) were called active.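 Rule for the calls: active = at 10 µM, mean starting fluorescence two-fold or more over control wells; inactive = the rest.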 For the sample, actives were picked, then their nearest neighbours and some compounds at random.

Experiment: intrinsic fluorescence of library compounds, ex339/em460 – biochemical, MLSMR library, data from DPM-DC assay, artefact control, profiling panel (AID 709);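 note: signal is the first read of a kinetic run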
Conditions: compound autofluorescence, ex339/em460 nm, NADH buffer; at 10 µM; active compounds read high; 1 = no-compound wells, NADH background

Compound | fluorescence fold increase
Cc1ccc(N2CCN(S(=O)(=O)N(C)C)CC2)cc1Cl | 1.11 (inactive)
CC1CCc2c(sc(NC(=O)c3ccc(Cn4cc(Br)cn4)o3)c2C(N)=O)C1 (stereo not given) | 3.78 (active)
CC(=O)Oc1cc2c(C(=O)NCCN3CCOCC3)c(C)oc2c2ccccc12 | 1.19 (inactive)
CCOC(=O)CC1=CC(=O)Nc2ccccc2N1 | 1.15 (inactive)
O=C1[C@@H]2C(Cc3ccc(O)cc3)NC3(C(=O)Nc4ccc(F)cc43)[C@@H]2C(=O)N1c1ccc(F)cc1 (stereo not given in full) | 1.1 (inactive)
C=C(C)Cn1c(SCC(=O)NCc2ccco2)nc2sc3c(c2c1=O)CCC3 | 1.09 (inactive)
COc1ccc(OC)c(C(=O)c2coc3ccc(O)c(CN4CCOCC4)c23)c1 | 1.03 (inactive)
CCCC(=O)NC(C)C(c1cccs1)N1CCN(c2ccccc2)CC1 (stereo not given) | 0.99 (inactive)
CCOc1ccc2nc(N3CCCN(C(=O)Nc4ccccc4C)CC3)c(C#N)cc2c1 | 1.7 (inactive)
CCOc1ccc(Cn2nnc(C(=O)Nc3ccc(OC)cc3OC)c2N)cc1 | 1.25 (inactive)
C=CCc1cccc2cc(C(=O)N3CCN(C(=O)OCC)CC3)c(=O)oc12 | 1.17 (inactive)
O=C(Cc1ccccc1)n1nc(-c2ccccc2)nc1NCc1ccco1 | 1.13 (inactive)
COc1ccc(-c2nn3c(-c4ccccc4)nnc3s2)cc1OC | 1.69 (inactive)
CCOC(=O)c1c(C(C#N)C#N)cc(C)nc1C | 0.98 (inactive)
CCOc1ccc2c(c1)cc(CN(C(=O)CC)C1CCCCC1)c1nnnn12 | 1.21 (inactive)
O=C(c1cc(-c2cccs2)on1)N1CCCCC1 | 1.16 (inactive)
CC1CCCN(C(=O)Cn2c(=O)oc3ccccc32)C1 (stereo not given) | 1.09 (inactive)
COCCn1nnnc1C(c1cc2ccc(OC)cc2[nH]c1=O)N1CCc2ccccc2C1 (stereo not given) | 1.12 (inactive)
C1=C(CCNc2ncnc3c2cnn3-c2ccccc2)CCCC1 | 1.05 (inactive)
COc1cccc(-c2nnc(NC(=O)c3ccc(S(=O)(=O)N(CC(C)C)CC(C)C)cc3)o2)c1 | 3.77 (active)
CC(Nc1nc(N2CCCC2)nc2ccccc12)c1ccccc1 (stereo not given) | 2.43 (active)
COc1ccc(/C(O)=C2/C(=O)C(=O)N(c3nc(C)c(C)s3)C2c2ccco2)cc1 (stereo not given) | 1.08 (inactive)

Compound | fluorescence fold increase
CCOC(=O)CCc1c(C)c(C#N)c2[nH]c3ccccc3n2c1=O | 2.29 (active)
O=C(Oc1cccnc1)c1cc2ccccc2oc1=O | 1.24 (inactive)
COCCNC(=O)COc1ccc(C)c(C)c1 | 1.07 (inactive)
CC1(C)CC(=O)C=C(NCCCN2CCCC2=O)C1 | 1.11 (inactive)
CCOC(=O)c1c(C)n(C)c2ccc(OC)c(NC(=O)CN3CCC4(CC3)OCCO4)c12 | 1.04 (inactive)
O=C(NCc1ccccn1)c1ccc2nc(-c3ccco3)c(-c3ccco3)nc2c1 | 1.72 (inactive)
CCCCC(=O)Nc1ccc(C(=O)NCCCn2ccnc2)cc1 | 1.13 (inactive)
O=C(CSc1nnc(-c2ccc(NS(=O)(=O)c3ccccc3)cc2)o1)NCC1CCCO1 (stereo not given) | 1.01 (inactive)
Cn1c(-c2ccco2)nc2cc3ccccc3cc21 | 4.72 (active)
CC(C)(O)C#Cc1ccc(C(=O)N2CCC(C(N)=O)(N3CCCCC3)CC2)cc1 | 1.1 (inactive)
CCOC(=O)C1CCN(C(=O)C2CCN(S(=O)(=O)N3CCCC3)CC2)CC1 | 1.03 (inactive)
Nc1nonc1-c1noc(-c2ccc(Br)o2)n1 | 1.07 (inactive)
COc1cc(C(=O)Nc2nccs2)cc(OC)c1OC | 1.09 (inactive)
CCOc1ccc(C(CC(=O)O)NC(=O)COc2ccccc2)cc1 (stereo not given) | 1.07 (inactive)
COC(=O)c1c(NC(=O)c2cccs2)sc2c1CCCC2 | 2.23 (active)
CCOC(=O)c1csc(NC(=O)c2ccc(S(=O)(=O)N3CCCC3)cc2)n1 | 2.49 (active)
COC(=O)c1sc(=S)n(-c2ccccc2)c1N | 1.02 (inactive)
CCC1(C)N(O)C(C)(C)C(c2ccc(OC)cc2)=[N+]1[O-] (stereo not given) | 1.08 (inactive)
CCOc1ccc(Nc2oc(Cc3ccccc3)nc2C#N)cc1 | 1.13 (inactive)
CCOc1ccc(CCNC(=O)C2CCN(c3ccc(N4CCOCC4)nn3)CC2)cc1OCC | 4.91 (active)
COc1cc2cc(CN(CCN3CCCC3)C(=O)Nc3ccccc3Cl)c(=O)[nH]c2cc1OC | 2.13 (active)
CCOc1ccc(-n2c(SC(C)C(=O)OC)nc3c(c2=O)SCC3)cc1 (stereo not given) | 1.06 (inactive)

Compound | fluorescence fold increase
CC1CN(c2cc(=O)n(Cc3ccc(F)cc3)c(=O)[nH]2)CC(C)O1 (stereo not given) | 1.08 (inactive)
Cc1occc1C(=O)Nc1nnc(-c2ccncc2)s1 | 2.2 (active)
C=CCn1c(=S)[nH]c2nc3c(cc2c1=O)COC(C)(C)C3 | 1.03 (inactive)
CCOC(=O)CSc1nnc(NC(=O)c2cccc(S(=O)(=O)N3CCCCC3)c2)s1 | 1 (inactive)
CCOc1cc2c(cc1OCC)C(C(=O)O)C(c1ccc(OC)c(O)c1)N(C)C2=O (stereo not given) | 1.02 (inactive)
CN(C)CCCNC(=O)c1ccc2[nH]c3ccccc3c2c1 | 3.36 (active)
O=C(Cn1nnc(-c2ccc3c(c2)OCO3)n1)NCc1ccco1 | 1.15 (inactive)
Cc1c(C(=O)Nc2ccccc2Cl)oc2ccc(S(=O)(=O)N3CCC4(CC3)OCCO4)cc12 | 3.37 (active)
CCCC(=O)N=c1sc2cccc(F)c2n1C | 1.09 (inactive)
CCc1c(C)nc2cc(-c3cccs3)[nH]n2c1=O | 2.07 (active)
COC(=O)C(C)C1Sc2ccccc2NC1=O (stereo not given) | 1.01 (inactive)
CCCSC1=C(C#N)C(c2ccccc2C)C(C(=O)OC)C(=O)N1 (stereo not given) | 1.13 (inactive)
NC(=O)CSC1=Nc2ccccc2C2=NC(CCC(=O)NCc3ccc(F)cc3)C(=O)N12 (stereo not given) | 3.51 (active)
Cc1ccc2nc(-c3ccccc3)cc(C(=O)O)c2c1 | 1.22 (inactive)
CCCC(=O)N(CCc1ccccc1)Cc1nc2ccccc2c(=O)[nH]1 | 1.13 (inactive)
CC1=C(C(=O)Nc2ccc(Cl)cc2)C(c2ccco2)NC(=O)N1 (stereo not given) | 1.1 (inactive)
O=C(CSc1nc(-c2ccco2)cc(C(F)(F)F)n1)N1CCc2ccccc2C1 | 1.1 (inactive)
CCOC(=O)c1cc(NC(=O)SCC(=O)O)c(C)nc1C | 1.15 (inactive)
CCOC(=O)N1CCN(S(=O)(=O)c2cc3c(cc2C)NC(=O)CO3)CC1 | 1.11 (inactive)
COc1ccc(C(=O)c2oc3ccc(Br)cc3c2NC(C)=O)cc1 | 1.11 (inactive)
O=C(Cn1nnc2ccccc2c1=O)Nc1cc(C(F)(F)F)ccc1N1CCOCC1 | 1.02 (inactive)
